Compound activity (PubChem)
PNC assembly inh = perinucleolar compartment assembly inhibition; activity change (PNC), negative = inhibition, % at 10 µM; 140,000 tested, 3.1% active; AID 2417; PC3M PTB-GFP, PNC prevalence imaging, 16 h; hits give low values;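 active means readout at or below -70, meaning at least 70% loss of cells showing the perinucleolar compartment, a nuclear body marking cancer cells; inconclusive means readout between -30 and a set limit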;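 further: plate controls were DMSO wells for no effect and camptothecin positive control wells for full effect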
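Compounds are pinned in duplicate onto adhered PC3M cells stably expressing GFP-tagged PTB and incubated 16 h at 37 C. Cells are then fixed, nuclei stained with Hoechst, and PNC-positive cells counted.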
HPGD inh = inhibitors of human 15-hydroxyprostaglandin dehydrogenase (HPGD); AID 894; 150,000 tested, 4.3% active; purified HPGD, NADH fluorescence kinetic, PGE2 substrate; Potency, µM, without a hit: at the highest dose activity change, negative = inhibition, hits mostly inhibitors; further: potency means the concentration at half of the fitted maximal effect; on the % scale 0 is the no-effect control and ±100 the full control effect
Target sequence (P15428 whole entry, looked up): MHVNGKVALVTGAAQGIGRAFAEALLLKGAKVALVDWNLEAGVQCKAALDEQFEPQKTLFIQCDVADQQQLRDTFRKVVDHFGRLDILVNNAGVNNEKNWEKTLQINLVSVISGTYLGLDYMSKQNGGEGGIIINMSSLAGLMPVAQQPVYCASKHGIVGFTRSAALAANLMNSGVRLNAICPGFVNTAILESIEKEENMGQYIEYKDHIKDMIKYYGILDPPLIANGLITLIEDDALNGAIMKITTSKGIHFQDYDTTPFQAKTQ
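20 nM HPGD preincubated 15 min at room temperature with compound in 50 mM Tris-HCl pH 8, 0.01% Tween 20. Started with 1 mM NAD+ and 30 uM prostaglandin E2; NADH fluorescence (360/450 nm) read 5 times over 30-s intervals, last minus first.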
ALDH1A1 inh-1 = ALDH1A1 (human) enzyme inhibition; P00352; Purified ALDH1A1, NADH fluorescence, propionaldehyde substrate; Potency, µM (top dose mostly 75.3 µM), inactives show top-dose activity, negative = inhibition, most hits filed as inhibitors; 220,000 tested, 7.3% active; AID 1030;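 further: potency means the concentration at half of the fitted maximal effect; plate controls were no enzyme wells and a reference inhibitor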
HPGD inh cf = confirmation of human HPGD inhibitors; shares compounds with HPGD inh; recombinant HPGD, NADH fluorescence, PGE2 substrate; Potency, µM (top dose mostly 57.1 µM), inactives show at the highest dose activity change, negative = inhibition, hits mostly inhibitors; 90 tested, 90% active; AID 2429; calls by dose curve
ALDH1A1 inh-2 = Confirms inhibition of human ALDH1A1 with counterscreen. shares compounds with ALDH1A1 inh-1. purified ALDH1A1, NADH fluorescence, propionaldehyde/NAD+. Potency, µM (top dose mostly 57.1 µM), for the others: top-dose activity change, negative = inhibition, usual class: inhibitors. 90 tested, 90% active. AID 493210; calls by dose curve
* marks the source's active call; other numbers are inactive results; ? = inconclusive; . = no result shown; ! = a repeat was not active; [ ] = remark or other dose. This is a sample that favours compounds with a hit; in the whole collection about 11% have one here. Unless noted, the call rests on the fitted dose curve; in most records, active means well fitted inhibition curve with a large enough effect (not every such curve was filed as active); inconclusive means small, poorly fitted or top-dose-only effect, or another doubt; inactive means no such curve, though single readings can be large or run the other way.

SMILES	PNC assembly inh	HPGD inh	ALDH1A1 inh-1	others
O[C@H](CN1CC1)[C@@H](O)CN1CC1	.	-1%	8%[13.5 µM]
CC(C)Nc1ccc(Nc2ccccc2)cc1	.	-14%	8.9µM*
CN1C2CCC1CC(OC(c1ccc(F)cc1)c1ccc(F)cc1)C2 (configuration not stated)	.	.	16%
C/C(Cl)=C/CC1(CN2CCCC2=O)C(=O)NC(=O)NC1=O	-122*	.	-6%
CC1CCN(C(=O)c2ccc(N3CC4CC(C3)c3cccc(=O)n3C4)c([N+](=O)[O-])c2)CC1 (configuration not stated)	1	-19%	?
CCOC(=O)[C@@H]1[C@@H]2c3ccccc3-c3ccccc3[C@H]2C[C@H]1O	.	-8%	14%[13.5 µM]
CN1C(=O)[C@@H](NC(=O)c2cc3ccccc3[nH]2)N=C(c2ccccc2)c2ccccc21	.	-11%	6%
O=c1c2ccccc2nc(CSc2ncnc3nc[nH]c23)n1-c1ccccc1	15	-3%	?
COc1cccc(N2C(=O)NC(=O)/C(=C/c3ccc4c5c(cccc35)CC4)C2=O)c1	23	?	?
O=P1(NC2CCCC2)COc2ccccc2OC1	-26	0.071µM*	-9%	HPGD inh cf=0.16µM*
COP(=S)(OC)SCN1C(=O)c2ccccc2C1=O	-24	20µM*	?
CCOC(=O)N1CCC(NS(=O)(=O)c2ccc3c(c2)oc(=O)n3C)CC1	-21	-9%	?
Oc1ccc(CCNCc2cc3c(cc2Br)OCO3)cc1	.	-23%	-1%[13.5 µM]
O=C(O)[C@@H]1Cc2[nH]cnc2C(c2cccnc2)N1 (some centres not stated)	.	-13%	-7%
COc1ccc2c3c1OC1C[C@@H](O)C=C[C@@]31CCN(C)C2 (some centres not stated)	.	2%	-3%
Cc1c(N=Cc2c(O)n(Cc3ccccc3)c(=O)[nH]c2=O)c(=O)n(-c2ccccc2)n1C	6	?	-12%
Nc1ccccc1O.O.O=C(O)[C@H]1[O][Sb][O][C@H]1C(=O)O	.	-6%	3.2µM*
Cc1csc(NC(=O)C2CCCN(S(=O)(=O)c3ccc4c(c3)oc(=O)n4C)C2)n1 (configuration not stated)	-10	8.9µM*	-15%
C[C@H](NC(=O)[C@@H](N)Cc1ccc(O)cc1)C(=O)N[C@@H](Cc1ccccc1)C(=O)N[C@@H](Cc1ccccc1)C(N)=O	.	.	-7%
CCCCn1c(=O)c(C=Nc2cc([N+](=O)[O-])ccc2OC)c(O)n(CCCCl)c1=O	?	-18%	11µM*
CCOC(=O)c1c(/N=C/C2C(=O)NC(=S)NC2=O)sc2c1CCC2	.	.	18µM*
Oc1c(Cl)c(Cl)cc(Cl)c1Cl	.	?	-9%
CC(C)c1ccc2c(c1O)CCC1C3=C(CC[C@]21C)C(=O)OC3 (some centres not stated)	.	-19%	-3%
CCS(=O)(=O)N1N=C(c2cccc(NS(C)(=O)=O)c2)CC1c1ccccc1 (configuration not stated)	.	.	13µM*
CN1C2CC(OC(=O)C(CO)c3ccccc3)CC1C(O)C2 (configuration not stated)	.	-12%	4%
SMILES	PNC assembly inh	HPGD inh	ALDH1A1 inh-1	others
CN1CC[C@@]23CCCCC2C1Cc1ccc(O)cc13 (some centres not stated)	.	0%	9%
Cc1cc(/C=C2/C(=O)NC(=O)N(C)C2=O)c(C)n1-c1ccccc1	.	.	2%
OCCCBr	.	-2%	-7%
O=C(C[N+]12CCC(CC1)C(OC(=O)c1ccccc1)C2)c1ccc([N+](=O)[O-])cc1 (configuration not stated)	.	.	-1%
Cc1cccc(C2=NCC(=O)N(CC(=O)NCc3ccco3)c3sc4c(c32)CCCC4)c1	?	28µM*	20µM*
C[C@H](N)C(=O)N[C@@H](C)C(=O)N[C@@H](Cc1ccccc1)C(=O)CCl	.	.	-16%
CC(=O)Nc1ccc(S(=O)(=O)NC(CC(=O)N2CCC3(CC2)OCCO3)C(C)C)cc1 (configuration not stated)	-19	3%	4%
O=C1NC(=O)C(=Cc2ccc(SC3CCCCC3)o2)C(=O)N1	.	.	25µM*
NCCSC(c1ccccc1)c1ccccc1	.	-8%	-12%[13.5 µM]
CN[C@@H](Cc1c[nH]c2ccccc12)C(=O)O	.	-12%	-5%
O=C(Nc1ccc2nc(-c3cccs3)c(-c3cccs3)nc2c1)NC1CC1	-29	-16%	?
Cc1[nH]c(=O)[nH]c(=O)c1/C=C/C(=O)OCC(C)C	-17	?	?
CN(C)C(=O)Nc1cccc(C(F)(F)F)c1	.	-4%	3%
CCCCSP(=O)(SCCCC)SCCCC	.	-12%	11%
CN(C)NC(=O)CCC(=O)O	.	-5%	1%
O=[N+]([O-])/C=C/c1ccccc1	.	-2%	-3%
O=C1C=C2C(=CCOC2O)O1 (configuration not stated)	.	-6%	?
CN(C)C(=S)SSC(=S)N(C)C	.	0.71µM*	0.079µM*
Cn1c(=O)cc(OCC(=O)N2CCC3(CC2)OCCO3)c2ccccc21	-95*	-4%	7%
CC(CN)CC(=O)O (configuration not stated)	.	.	-1%
O=C1C=CC(=O)c2c1ccc1c2ccc2ccccc21	.	11µM*	0.32µM*	ALDH1A1 inh-2=0.32µM*
CC(C)(C)c1cc(C=C(C#N)C#N)cc(C(C)(C)C)c1O	.	?	8.9µM*!
Nc1ncc([N+](=O)[O-])s1	.	?	25µM*
O=P1(NCc2ccco2)COc2ccccc2OC1	-13	1µM*	0%	HPGD inh cf=1µM*
CCN1C(=O)C(=Cc2cc(C)n(C3CC3)c2C)C(=O)N(CC)C1=S	3	-19%	10µM*
CCOC(=O)C1=C(C)N(C)C2(C)CC1c1ccccc1O2 (configuration not stated)	-8	-15%	2%
COc1ccccc1N1CCN(C2CCN(C(=O)c3cccs3)CC2)CC1	-119*	7%	?
